From the supplement of paper PMC6555819

Experiments:
Assay in all cases: PBM binding z-score (relative to random genomic background probes); higher = stronger binding; sequences stand for … in GC…GCGATTGACAGCGTAGAATGAAGG
[1] = test system: PPARg:RXRa DBDmut IVT, anti-RXR (DBD mutation: RXRa K156A/R161A, NR concentration 270 nM, RXRa partner concentration 90 nM)
Method in brief: (§1)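 Antibodies against each partner of ligand-free nuclear receptor dimers (one per run) detected binding on custom Agilent 4×180K protein-binding microarrays after 1 h incubation. The double-stranded probes had 34-nt variable regions carrying direct-repeat seeds, single-nucleotide variants, half-site ablations and random human genomic background sequences. Binding z-scores, from regression-normalized fluorescence, use the random background probes as reference.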

[2] = test system: PPARg:RXRa IVT, anti-PPARg (NR concentration 270 nM, RXRa partner concentration 90 nM)
Method in brief: as §1

[3] = test system: PPARg homodimer (NR concentration 180 nM)
Method in brief: as §1

[4] = test system: PXR:RXRa (NR concentration 270 nM, RXRa partner concentration 90 nM)
Method in brief: as §1

[5] = test system: PXR homodimer (NR concentration 270 nM)
Method in brief: as §1

[6] = test system: RARa:RXR (NR concentration 270 nM, RXRa partner concentration 90 nM)
Method in brief: as §1

[7] = test system: RARa homodimer (NR concentration 270 nM)
Method in brief: as §1

[8] = test system: RARb:RXRa (NR concentration 270 nM, RXRa partner concentration 90 nM)
Method in brief: as §1

[9] = test system: RARb homodimer (NR concentration 270 nM)
Method in brief: as §1

[10] = test system: RARg:RXRa (NR concentration 270 nM, RXRa partner concentration 90 nM)
Method in brief: as §1

[11] = test system: RARg homodimer (NR concentration 270 nM)
Method in brief: as §1

[12] = test system: RXRa DBDmut IVT, anti-RXR (DBD mutation: RXRa K156A/R161A, NR concentration 90 nM)
Method in brief: as §1

[13] = test system: RXRa homodimer (NR concentration 180 nM)
Method in brief: as §1

[14] = test system: THRa:RXRa (NR concentration 90 nM, RXRa partner concentration 90 nM)
Method in brief: as §1

[15] = test system: THRa homodimer (NR concentration 90 nM)
Method in brief: as §1

[16] = test system: VDR homodimer (NR concentration 270 nM)
Method in brief: as §1

| Sequence | PBM binding z-score [1] | PBM binding z-score [2] | PBM binding z-score [3] | PBM binding z-score [4] | PBM binding z-score [5] | PBM binding z-score [6] | PBM binding z-score [7] | PBM binding z-score [8] | PBM binding z-score [9] | PBM binding z-score [10] | PBM binding z-score [11] | PBM binding z-score [12] | PBM binding z-score [13] | PBM binding z-score [14] | PBM binding z-score [15] | PBM binding z-score [16] |
| --- | --- | --- | --- | --- | --- | --- | --- | --- | --- | --- | --- | --- | --- | --- | --- | --- |
| TCGAGTAGGTTACGGGGGCATTCAAGGATGAAGA | 4.93 | 6 | 1.38 | 3.1 | 1.06 | 3.21 | 0.0228 | 2.59 | 2.13 | 3.22 | 2.33 | 1.68 | 2.9 | 4.28 | 1.06 | 2.77 |
| CTATGTAGGTTAAGGGGGTCAATCAGTTTGAAAG | 7.42 | 7.48 | 2.63 | 5.16 | 7.48 | 5.23 | 0.971 | 3.41 | 3.94 | 5.13 | 4.33 | 1.67 | 5.67 | 3.81 | 1.49 | 4.34 |
| TCGGGTAGGTTACGGGGGCATTCAGGGATGAAGA | 4.27 | 6.24 | 3.68 | 4.2 | 3.72 | 4.12 | 1.88 | 3.35 | 3.18 | 4.23 | 4.1 | 3.04 | 3.43 | 4.32 | 3.14 | 4.85 |
| CTATGTAGGTTAAGGGGGTGATTCAGTTTGAAAG | 7.48 | 7.27 | 2.45 | 2.49 | 2.65 | 2.41 | 1.25 | 2.34 | 1.97 | 2.23 | 1.77 | 1.42 | 2 | 2.21 | 1.73 | 2.22 |
| CTATGTAGGTTAAGAGGGTCATTCAGTTTGAAAG | 7.34 | 7.14 | 2.35 | 3.96 | 5.84 | 3.56 | 0.734 | 2.63 | 3.03 | 3.16 | 2.3 | 1.33 | 3.33 | 2.42 | 0.33 | 3.39 |
| TCGAGTAGGTTACGGGGCCATTCAGGGATGAAGA | 3.76 | 4.63 | 0.412 | 0.639 | -0.128 | 0.892 | -0.208 | 1.44 | 1.21 | 0.957 | 0.954 | 0.0548 | 1.06 | 2.47 | 0.44 | 0.657 |
| CTATGTAGGTTAAGGGGGTCATCCAGTTTGAAAG | 7.02 | 7.73 | 3.6 | 5.82 | 9.26 | 5.73 | 1.05 | 3.65 | 4.02 | 5.27 | 4.17 | 2.11 | 5.94 | 3.97 | 1.94 | 4.9 |
| CCGAGTAGGTTACGAGGGGGCATCCAGTGCGAAT | 4.1 | 4.45 | 1.63 | 4.3 | 2.67 | 2.86 | 0.122 | 2.1 | 2.11 | 2.95 | 2.31 | 0.736 | 2.02 | 3.7 | 0.756 | 2.87 |
| TCGAGTAGGTTATGGGGGCATTCAGGGATGAAGA | 3.92 | 5.17 | 1.07 | 2.72 | 1.87 | 2.72 | 0.33 | 2.13 | 2.17 | 2.62 | 1.29 | 1.84 | 2.1 | 3.99 | 1.84 | 2.57 |
| TCGACTAGGTTACGGGGGCATTCAGGGATGAAGA | 5.37 | 6.51 | 2.41 | 3.59 | 2.11 | 3.47 | 0.467 | 2.91 | 2.54 | 3.66 | 3.14 | 2.55 | 2.88 | 4.1 | 1.91 | 3.72 |
| CCTAGTAGGTTACGAGGGGGCATTCAGTGCGAAT | 6.21 | 6.3 | 3.88 | 5.02 | 6.19 | 2.97 | 1.46 | 2.32 | 2.39 | 3.44 | 2.96 | 1.47 | 2.43 | 3.91 | 0.978 | 3.98 |
| CTATGTAGGTTAAGGGGGTCATTCAGTTTGAAAG | 7.67 | 7.74 | 3.66 | 6.09 | 11.4 | 5.93 | 1.81 | 3.73 | 3.93 | 5.34 | 4 | 2.56 | 6.26 | 3.95 | 2.19 | 4.98 |
| CTATGTAGGTTAAGGGTGTCATTCAGTTTGAAAG | 7.72 | 7.59 | 1.32 | 1.38 | 0.641 | 1.5 | 0.262 | 1.56 | 1.44 | 1.38 | 0.949 | 0.738 | 1.35 | 1.04 | 0.005 | 1.42 |
| TCGAGTAGGTTACGGGGGCATTCAGGGATGAAGA | 4.99 | 5.99 | 1.92 |  | 1.53 | 2.98 | 1.5 | 2.61 | 2.45 | 3.55 | 2.61 | 1.79 | 2.77 | 3.81 | 1.25 | 2.57 |
| TCGAGTAGGTTCCGGGGGCATTCAGGGATGAAGA | 1.44 | 2.23 | 1.05 | 2.68 | 1.13 | 1.96 | -0.469 | 1.17 | 1.25 | 1.57 | 1.13 | 1.02 | 1.33 | 3.53 | 1.08 | 3.01 |
| TCGAGTAGGTTACGGGGGCATTCTGGGATGAAGA | 5.04 | 5.91 | 1.3 | 2.85 | 1.48 | 2.92 | -0.159 | 2.27 | 2.05 | 3.25 | 2.19 | 1.74 | 2.52 | 3.32 | 1.3 | 3.52 |
